Reference: PubChem BioAssay
The source made the active and inactive calls. Unless noted, how the calls were made is not given here.

Tests used:
[1] = compound effects on lung adenocarcinoma cell viability – A549, calcein-AM fluorescence, 48 h, basal, profiling panel (AID 1162); settings: higher = more signal; further: test concentration not given here
[2] = compound effects on differentiated 3T3-L1 adipocyte viability – cell-based, 3T3-L1 adipocytes, calcein-AM fluorescence, 48 h, basal, profiling panel (AID 1163); settings: 3T3-L1 adipocytes viability, higher = more signal; further: test concentration not given here
[3] = compound effects on hepatocellular carcinoma cell viability – HepG2, calcein-AM fluorescence, 48 h, basal, profiling panel (AID 1164); settings: higher = more signal; further: test concentration not given here
[4] = compound effects on multiple myeloma cell viability – MM1S, calcein-AM fluorescence, 48 h, basal, profiling panel (AID 1165); settings: higher = more signal;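 further: viability of MM1S multiple myeloma cells under basal unstimulated conditions; test concentration not given here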
[5] = calcein-AM signal in unstimulated myeloma cells – cell-based, calcein-AM fluorescence, 48 h, PK04 Diversity Set, profiling panel (AID 1166); settings: RPMI8226 myeloma viability, higher = more signal;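 further: cells grown under basal conditions without added stimulus; test concentration not given here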
[6] = JC-1 mitochondrial signal, unstimulated HepG2 cells – cell-based, JC-1 fluorescence, 24 h, 100 nL compound, profiling panel (AID 1167); settings: HepG2 mitochondrial potential, higher = more signal; further: test concentration not given here
[7] = JC-1 mitochondrial signal, unstimulated adipocytes – cell-based, JC-1 fluorescence, 3T3-L1 adipocytes, 24 h, 100 nL compound, profiling panel (AID 1168); settings: JC-1 mitochondrial fluorescence, higher = more signal, called active from +8 up or from −8 down; further: test concentration not given here
[8] = JC-1 mitochondrial signal, unstimulated myeloma cells – cell-based, JC-1 fluorescence, RPMI8226, 24 h, 100 nL compound, profiling panel (AID 1169); settings: JC-1 mitochondrial potential fluorescence, higher = more signal; further: test concentration not given here
[9] = JC-1 mitochondrial signal, unstimulated MM1S myeloma – cell-based, JC-1 fluorescence, 24 h, 100 nL compound, profiling panel (AID 1170); settings: MM1S mitochondrial potential, higher = more signal; further: test concentration not given here
[10] = resazurin metabolic signal in A549 cells – cell-based, resazurin fluorescence, 24 h, PK04 Diversity Set, profiling panel (AID 1171); settings: A549 viability, higher = more signal, called active from +8 up or from −8 down; further: test concentration not given here
[11] = resazurin metabolic signal in HepG2 cells – cell-based, resazurin fluorescence, 24 h, PK04 Diversity Set, profiling panel (AID 1172); settings: HepG2 viability, higher = more signal; further: test concentration not given here
[12] = budding yeast growth changes without added modifier – OD600, strain BY4716, 24 h, basal condition, primary screen (AID 1173); settings: S. cerevisiae BY4716 growth, OD600, 24 h; higher = more signal, called active from +8 up or from −8 down
[13] = viability profiling in MM1S myeloma cells – cell-based, resazurin fluorescence, basal, 24 h, PK04 Diversity Set, profiling panel (AID 1174); settings: higher = more signal, called active from +8 up or from −8 down; further: test concentration not given here
[14] = target: Dihydroorotate dehydrogenase (quinone), mitochondrial (Plasmodium falciparum (isolate 3D7)) (UniProt Q08210); assay: inhibition of P. falciparum DHODH – biochemical, C-terminal His tag, absorbance 600 nm, primary screen (AID 1175); settings: PfDHODH enzyme, DCIP absorbance 600 nm; higher = more signal, called active from +8 up or from −8 down;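 further: recombinant parasite enzyme with a five histidine tag at its C terminus; test concentration not given here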
[15] = inhibition of PAO1 biofilm formation – strain PAO1, LB-PBS medium, absorbance 600 nm, primary screen (AID 1176); further: test concentration not given here; settings: P. aeruginosa PAO1 growth/biofilm, A600, 12 h; higher = more signal
[16] = growth modulation of vineyard yeast isolate – strain RM11-1a, OD600, basal, 24 h, primary screen (AID 1177);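 further: cultures grown under basal conditions with no added stressor; test concentration not given here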; settings: S. cerevisiae RM11-1a growth, OD600, 24 h; higher = more signal, called active from +8 up or from −8 down
[17] = growth of efflux-deficient E. coli DRC39 – strain DRC39, OD650, 24 h, E. coli filamentation inducers, primary screen (AID 1178);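 further: growth measured as culture turbidity by optical density at 650 nm; test concentration not given here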; settings: E. coli DRC39 acrAB, higher = more signal, called active from +8 up or from −8 down
[18] = growth of efflux-deficient E. coli DRC39 – strain DRC39, OD650, 48 h, E. coli filamentation inducers, primary screen (AID 1179);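 further: screen aims at cell division blockers that make cells filament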; settings: E. coli DRC39 delta-acrAB growth, higher = more signal, called active from +8 up or from −8 down
[19] = viability profiling in RPMI8226 myeloma cells – cell-based, resazurin fluorescence, basal, 24 h, PK04 Diversity Set, profiling panel (AID 1180); settings: higher = more signal;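 further: RPMI8826 multiple myeloma cell line at 5000 cells per well; test concentration not given here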
[20] = target: E3 ubiquitin-protein ligase XIAP (Homo sapiens) (UniProt P98170); assay: small molecules binding XIAP protein – biophysical, small-molecule microarray, fluorescence 635 nm, primary screen (AID 1181); settings: higher = more signal;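 further: score merges 667 nm emission and signal to noise over triplicate slides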
Chain of E3 ubiquitin-protein ligase XIAP (Homo sapiens) (P98170 whole entry, looked up): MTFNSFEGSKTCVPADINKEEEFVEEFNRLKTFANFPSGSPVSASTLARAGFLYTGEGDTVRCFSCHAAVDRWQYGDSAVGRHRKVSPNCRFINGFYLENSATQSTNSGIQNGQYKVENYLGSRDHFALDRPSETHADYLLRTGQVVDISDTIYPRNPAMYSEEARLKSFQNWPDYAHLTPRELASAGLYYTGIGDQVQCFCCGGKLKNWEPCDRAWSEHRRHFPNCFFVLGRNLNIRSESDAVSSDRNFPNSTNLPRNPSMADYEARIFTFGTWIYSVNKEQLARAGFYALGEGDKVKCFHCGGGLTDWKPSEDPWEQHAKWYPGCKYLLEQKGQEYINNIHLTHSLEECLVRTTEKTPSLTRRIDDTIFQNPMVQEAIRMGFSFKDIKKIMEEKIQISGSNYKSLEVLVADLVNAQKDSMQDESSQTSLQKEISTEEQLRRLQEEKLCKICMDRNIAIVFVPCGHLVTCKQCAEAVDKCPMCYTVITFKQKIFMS

Chain of Dihydroorotate dehydrogenase (quinone), mitochondrial (Plasmodium falciparum (isolate 3D7)) (Q08210 whole entry, looked up): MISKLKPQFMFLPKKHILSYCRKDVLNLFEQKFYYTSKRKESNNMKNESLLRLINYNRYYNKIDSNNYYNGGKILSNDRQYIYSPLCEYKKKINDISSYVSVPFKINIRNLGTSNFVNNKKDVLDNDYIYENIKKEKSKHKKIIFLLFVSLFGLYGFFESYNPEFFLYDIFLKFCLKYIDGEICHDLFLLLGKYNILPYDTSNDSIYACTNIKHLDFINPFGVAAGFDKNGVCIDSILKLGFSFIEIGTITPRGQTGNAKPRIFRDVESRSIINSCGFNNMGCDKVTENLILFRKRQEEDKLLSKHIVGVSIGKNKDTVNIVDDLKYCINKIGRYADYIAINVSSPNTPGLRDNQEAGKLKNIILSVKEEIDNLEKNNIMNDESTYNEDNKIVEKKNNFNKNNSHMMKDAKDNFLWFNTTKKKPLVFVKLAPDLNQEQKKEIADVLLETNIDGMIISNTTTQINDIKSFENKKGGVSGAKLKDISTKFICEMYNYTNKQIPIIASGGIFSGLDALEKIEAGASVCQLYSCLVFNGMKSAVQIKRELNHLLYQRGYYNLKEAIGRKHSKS

Row | SMILES | z-score [1] | z-score [2] | z-score [3] | z-score [4] | z-score [5] | z-score [6] | z-score [7] | z-score [8] | z-score [9] | z-score [10] | z-score [11] | z-score [12] | z-score [13] | composite z-score [14] | z-score [15] | z-score [16] | z-score [17] | z-score [18] | z-score [19] | composite z-score [20]
1 | C=CC[C@]1(C(=O)NCCN2CCOCC2)N=C(c2ccc(OCCCO)cc2)O[C@H]1c1ccccc1N=[N+]=[N-] | 0.0657 | 0.572 | 0.353 | -1.05 | -0.766 | 1.03 | 1.98 (inactive) | -0.701 | 0.472 | 0.0624 (inactive) | -0.153 | -1.51 (inactive) | 0.0032 (inactive) | 0.918 (inactive) | -0.251 (inactive) | 0.393 (inactive) | 2.29 (inactive) | 0.746 (inactive) | -0.414 | 0.113
2 | NC(=O)NCC#Cc1ccc2c(c1)[C@]1(C(=O)N2)[C@H](c2ccc(O)cc2)N2[C@H](c3ccccc3)[C@H](c3ccccc3)OC(=O)[C@H]2[C@@H]1C(=O)N1CCN(c2ncccn2)CC1 | 0.719 | 0.464 | -1.08 | 0.252 | 0.719 | -1.83 | -0.197 (inactive) | 0.591 | 1.06 | 0.956 (inactive) | -0.271 | 0.244 (inactive) | 0.965 (inactive) | -0.154 (inactive) | 1.18 (inactive) | 0.517 (inactive) | 0.247 (inactive) | 0.0093 (inactive) | 1.24 | -0.0004
3 | Cc1c(NC(=O)/C(C#N)=C/C=C/c2ccccc2)c(=O)n(-c2ccccc2)n1C | -0.864 | 0.287 | 0.458 | 0.142 | 0.24 | -1.05 | -0.113 (inactive) | 0.305 | 0.56 | -0.2 (inactive) | -0.0273 | -0.0874 (inactive) | -0.335 (inactive) | 0.316 (inactive) | 0.242 (inactive) | -0.74 (inactive) | 1.39 (inactive) | 0.0139 (inactive) | 0.161 | 0.313
4 | C=CCC(OC(C)=O)[C@@H]1[C@@H](N(Cc2cc3ccccc3o2)C(=O)c2ccc(C)cc2)c2cc(OCCCO)ccc2N1C(=O)c1ccc(-c2ccccc2)cc1 (stereo not given in full) | 2.54 | 1.34 | 1.8 | 0.217 | 1.46 | 2.87 | -0.314 (inactive) | 0.614 | -0.763 | 0.875 (inactive) | 0.419 | -2.68 (inactive) | -0.0884 (inactive) | -3 (inactive) | 0.444 (inactive) | -3.8 (inactive) | 1.15 (inactive) | 1.35 (inactive) | 1.07 | 2.75
5 | C#C[C@H]1Oc2ccccc2S(=O)(=O)N2CCC[C@@H]12 | -0.308 | -0.401 | -1.19 | 0.132 | -0.446 | -0.777 | -0.275 (inactive) | -0.18 | -0.116 | -0.424 (inactive) | -0.87 | -0.454 (inactive) | -0.482 (inactive) | 0.112 (inactive) | -0.0582 (inactive) | -0.0887 (inactive) | 0.0374 (inactive) | -0.29 (inactive) | -0.652 | -0.299
6 | CC(C)C[C@@H]1NC(=O)[C@@H]2C[C@H](C(=O)NCCCCN(C)C)[C@H](c3ccc(O)cc3)N2C1=O | -0.583 | -0.339 | -0.375 | 0.12 | 0.579 | -1.26 | -0.0811 (inactive) | -0.0507 | 0.218 | 0.408 (inactive) | 0.955 | 0.463 (inactive) | 0.396 (inactive) | -0.0312 (inactive) | -0.475 (inactive) | 0.505 (inactive) | -0.113 (inactive) | -0.401 (inactive) | 0.0109 | 0.102
7 | CCCNC(=O)[C@@]1(C)c2ccccc2C(=O)N(Cc2ccc(OC(F)(F)F)cc2)[C@H]1c1ccc(CO)cc1 | 0.951 | -0.105 | 1.28 | 0.328 | -0.0542 | 3.34 | 0.45 (inactive) | -0.244 | -0.949 | -0.658 (inactive) | -0.0818 | -0.0169 (inactive) | -0.0521 (inactive) | 0.263 (inactive) | 0.251 (inactive) | -0.277 (inactive) | 0.484 (inactive) | 1.28 (inactive) | 0.325 | -0.0599
8 | CCOC1=C2C(c3ccc(C)cc3)N(S(=O)(=O)c3ccc(C)cc3)CC2n2c(=O)n(-c3ccccc3)c(=O)n2C1 (stereo not given) | -0.943 | -0.334 | -0.422 | -0.255 | -0.546 | 1.53 | 0.497 (inactive) | 0.709 | -1.03 | -0.629 (inactive) | -0.994 | 1.21 (inactive) | -0.932 (inactive) | -2.05 (inactive) | -0.172 (inactive) | 0.135 (inactive) | -0.15 (inactive) | 0.717 (inactive) | -0.774 | 0.199
9 | CCCC[C@H]1C[C@@H]1[C@@H]1N(P(=O)(c2ccccc2)c2ccccc2)[C@](CO)(c2ccccc2)CC12CC2 | -2.02 | -0.0661 | -1.96 | -3.23 | -4.69 | -2.28 | -0.732 (inactive) | -0.868 | -2.86 | 0.936 (inactive) | -0.544 | 0.402 (inactive) | -1.93 (inactive) | -0.152 (inactive) | 0.411 (inactive) | 1.14 (inactive) | 0.0779 (inactive) | -0.872 (inactive) | -6.02 | 0.247
